GBA activity: human lysosomal glucosylceramidase modulation; P04062; purified enzyme, resorufin glucoside fluorescence (screen aimed at inhibitors), 20 min; AID 360; Potency, µM; 48,000 compounds, 1.1% hits; in the data active means potency below about 15 µM; inconclusive means mostly about 16 µM to 33 µM;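 further: the screen sought inhibitors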
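Compounds titrated against 0.2 nM normal enzyme, 30 uM resorufin beta-D-glucopyranoside substrate, citrate/phosphate buffer with taurocholate and tween-20, pH 5.9. Reaction ran 20 min at room temperature; fluorescence (Ex 548/Em 600) gave AC50.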
TSHR agonist: agonists of human thyroid stimulating hormone receptor; P16473; HEK293-CNG-TSHR cells (CNG channel as cAMP sensor), membrane potential dye, cAMP; Potency, µM (series often up to 57.1 µM), inactives show at the highest dose activation, actives largely listed as activators; 73,000 compounds, 0.48% hits; AID 926; active means well fitted activation curve with a large enough effect in the main read-out, with a control signal flat, not every such curve was filed as active; inconclusive means small, poorly fitted or top-dose-only effect, or a change in a side signal; inactive means no such curve, though single readings can be large or run the other way; % of control where 0% means no effect;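 further: the control signal comes from parental cells without the receptor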
Target sequence (P16473 whole entry, looked up): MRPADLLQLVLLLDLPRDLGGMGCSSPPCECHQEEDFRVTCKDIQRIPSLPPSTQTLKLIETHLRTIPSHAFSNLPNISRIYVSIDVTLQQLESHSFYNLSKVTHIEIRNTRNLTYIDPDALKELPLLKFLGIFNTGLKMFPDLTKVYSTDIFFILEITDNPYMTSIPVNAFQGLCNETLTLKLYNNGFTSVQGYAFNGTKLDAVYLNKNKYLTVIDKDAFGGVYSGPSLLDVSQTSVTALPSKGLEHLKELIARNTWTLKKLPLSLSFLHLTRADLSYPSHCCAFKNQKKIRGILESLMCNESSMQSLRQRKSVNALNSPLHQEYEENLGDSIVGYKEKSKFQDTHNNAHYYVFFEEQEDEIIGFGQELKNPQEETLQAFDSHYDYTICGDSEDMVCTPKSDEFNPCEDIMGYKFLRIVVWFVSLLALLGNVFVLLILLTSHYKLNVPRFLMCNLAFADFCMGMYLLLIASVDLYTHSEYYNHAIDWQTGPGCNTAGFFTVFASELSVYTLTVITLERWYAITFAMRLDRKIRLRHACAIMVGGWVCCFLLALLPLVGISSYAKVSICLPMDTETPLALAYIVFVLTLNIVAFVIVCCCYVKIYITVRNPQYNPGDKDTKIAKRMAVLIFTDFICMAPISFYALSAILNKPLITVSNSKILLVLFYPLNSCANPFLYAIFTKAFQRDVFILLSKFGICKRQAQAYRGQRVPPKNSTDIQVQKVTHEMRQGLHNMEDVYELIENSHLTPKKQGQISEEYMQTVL
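cAMP rise detected as CNG-channel membrane depolarization by fluorescent dye (emission 590 nm), 30 min after compound, following 60 min dye loading containing 100 uM RO 20-1724 at room temperature. Cells: TSHR/CNG HEK 293, with parental CNG HEK 293 as control.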
Bst PK mod: pyruvate kinase (B. stearothermophilus) modulation | purified pyruvate kinase, luminescence ATP production; ribose 5-phosphate activator present at AC10 | Potency, µM | 51,000 compounds, 1.2% hits | AID 361; in the data active means potency below about 11 µM; inconclusive means mostly about 12 µM to 25 µM;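 the screen sought inhibitors and activators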;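 further: scaled between full activation by ribose 5 phosphate and full inhibition by luteolin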
HEK293 cAMP cs: raises cAMP in parental HEK293 cells, TSHR agonist counter-screen; 73,000 compounds, 2.5% hits; AID 938; parental HEK293 CNG cAMP sensor, membrane potential fluorescence; Potency, µM (highest dose often 57.1 µM), inactives show at the highest dose activation, most hits filed as activators; active means well fitted activation curve with a large enough effect; inconclusive means small, poorly fitted or top-dose-only effect; inactive means no such curve, though single readings can be large or run the other way; further: % of control where 0% means no effect; nearly all actives have a fitted effect of over 55% in size
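Parental HEK 293 cells stably expressing a modified CNG channel (no TSHR) report cAMP rise as membrane depolarization. Membrane potential dye with 100 uM RO 20-1724 was loaded for 60 min at room temperature, then compound added for 30 min; fluorescence read at 590 nm.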
* marks the source's active call; other numbers are inactive results; i = inactive; ? = inconclusive; / = not tested or not shown; [ ] = another dose, or the depositor's remark. A selection: hits, their analogues and other compounds. The true share with any hit is near 4%. Potency means the concentration at half of the fitted maximal effect.

SMILES	GBA activity	TSHR agonist	Bst PK mod	HEK293 cAMP cs
CCOC(=O)C1CCN(c2c(Nc3ccc4c(c3)OCCO4)c(=O)c2=O)CC1	/	-38%	/	5%
Cc1ccc2[nH]c(=O)c(CN(Cc3ccccc3)Cc3nnnn3C3CCCC3)cc2c1	/	?	>11	25µM*
N=C(N)S/C=C\C(=O)O	/	13%	/	1%
CN1CCN(c2ncc3ncc(=O)n(Cc4ccc(F)cc4)c3n2)CC1	/	/	/	25%
CCOC(=O)C1=C(C)OC(N)=C(C#N)C1C1CCCCC1 (stereo unspecified)	/	?	/	25µM*
COc1cccc(-n2nnc3c(=O)n(Cc4ccccc4F)cnc32)c1	>77	?	>57	25µM*
O=C1[C@@H]2C(c3ccccc3Cl)=NO[C@@H]2C(=O)N1Cc1ccccc1	>77	3.2µM*	>57	2%
Cc1ccc(-c2cc(C(F)(F)F)n3ncc(C(=O)N4CCN(C)CC4)c3n2)cc1	/	-3%[11.4 µM]	/	1%[11.4 µM]
Cc1noc(C)c1C(=O)OCC(=O)c1c[nH]c2ccccc12	8.3*	-14%	/	-16%
CCCCCC[C@@H]([C@H](C)O)n1cnc2c(N)ncnc21	/	?	/	32µM*
CC(C)(CC(=O)Nc1ccccc1)C(=O)O	/	12%[11.4 µM]	/	6%[11.4 µM]
COc1cccc(C(=O)Nc2ccc3nc(N4CCN(c5ncccn5)CC4)cc(C)c3c2)c1OC	8.7*	/	>57	-12%
Cc1cccc(NC(=O)c2sc3nc(-c4ccccc4)cn3c2C)n1	>77	?	>57	25µM*
O=C(Nc1cccc(Cl)c1N1CCCC1)c1ccc(Br)o1	>77	?	>57	25µM*
Cc1cccc(OCc2nc(C#N)c(NCc3ccc4c(c3)OCO4)o2)c1	>77	?	>57	16µM*
Cc1ccc2c(c1)-c1cc(C)nn1C(c1sccc1C)N2 (stereo unspecified)	/	?	11*	?
COCC(=O)/C=C1\Sc2ccccc2N1C	>77	1%	>57	-3%
N#Cc1nc(COc2ccc(F)cc2)oc1N1CCC(Cc2ccccc2)CC1	>77	?	>57	4µM*
Cc1ccc(-c2cccc(NC(=O)C3C(C(=O)O)[C@@H]4C=C[C@H]3C4)c2)o1 (stereo partly specified)	>77	-1%	5.7*	-8%
Cc1oc(-c2cccc(Cl)c2)nc1CN1CCCC(C(=O)NCc2ccco2)C1 (stereo unspecified)	/	6%[11.4 µM]	>57	17%
COc1ccc(Cn2nnnc2CN(Cc2cc3cc(C)ccc3[nH]c2=O)C2CCCC2)cc1	/	?	>57	25µM*
CCCn1c(=O)c2ccccc2n2c(SCc3c(C(=O)OCC)oc4ccccc34)nnc12	>77	?	>57	16µM*
CC(C)CNS(=O)(=O)c1ccc(CCC(=O)Nc2ccc3c(c2)OCO3)cc1	>77	1%	>57	4%
N#Cc1nc(COc2ccc(F)cc2)oc1N1CCN(Cc2ccccc2)CC1	>77	?	>57	6.3µM*
CC(C)(C)OC(=O)N[C@@H](Cc1ccccc1)c1nnc(S(=O)(=O)Cc2cccc(F)c2)o1	15*	2%	>57	16%
SMILES	GBA activity	TSHR agonist	Bst PK mod	HEK293 cAMP cs
O=C(Nc1cn(-c2ccccc2)nc1-c1cccs1)c1ccco1	/	?	/	32µM*
COc1ccc(-c2cn3c(C)c(C(=O)Nc4cccc(C)n4)sc3n2)cc1	>77	18%	/	18%
O=C(O)c1ccc(S(=O)(=O)c2ccc3c(c2)C(=O)N(Cc2ccco2)C3=O)cc1	>77	32µM*	>57	17%
CCN(CC)CCCC(C)NC(=O)c1ccc(-n2c(=O)c(=O)[nH]c3ccccc32)cc1 (stereo unspecified)	/	6%	/	5%
O=C(O)CCCCCC[C@@H]1C(=O)NC(=O)N1CC[C@@H](O)C1CCCCC1	/	?	/	2µM*
CCc1nnc(NC(=O)CSc2nnc(CNc3cccc(C)c3)n2-c2ccccc2)s1	11*	-4%	>57	5%
O=C(Cn1cnc2c(cnn2-c2ccccc2)c1=O)OCc1ccccc1	>77	?	>57	?
C[N+]1(C)CCc2cc(O)c(O)cc2[C@H]1Cc1ccc(O)c(O)c1	/	0%[11.4 µM]	/	-3%[11.4 µM]
Nc1nc(N)c(N=Nc2ccc(C(=O)O)c(O)c2)c(N)n1	/	3%[11.4 µM]	/	11%[11.4 µM]
O=C(Nc1ccc2oc(-c3ccncc3)nc2c1)c1ccccc1F	>77	-4%	/	15%
CCOC(=O)c1ccc(NS(=O)(=O)c2ccc3c(c2)oc(=O)n3C)cc1	/	3%	/	18%
NC(=S)SCCC(=O)O	/	4%[11.4 µM]	/	-3%[11.4 µM]
O=[N+]([O-])c1cccc(C(F)(F)F)c1	/	-3%	/	-6%
c1ccc(Nc2c3c(nc4ncnn24)CCC3)cc1	>77	12%	>57	-1%
Cc1ccsc1-c1nc(CSCC(=O)NCc2ccc3c(c2)OCO3)c(C)o1	/	20µM*	/	20%
O=S(=O)(Nc1cccnc1)c1cccc2cccnc12	/	-4%	/	3%
CCCN(Cc1cc2cc(C)ccc2[nH]c1=O)S(C)(=O)=O	>77	5µM*	>57	10%
O=c1c(-c2cccs2)nc2cnc(Oc3ccccc3)nc2n1Cc1cccs1	/	1%	/	18%
O=S(=O)(c1ccccc1)N1CCC2(CC1)CN(Cc1ccccc1)C2	/	-9%	/	-1%
N#C[C@H]1CN[C@H](N)N[C@@H]1N	/	1%[11.4 µM]	/	0%[11.4 µM]
CCOc1ccc2[nH]c(=O)c(C(c3nnnn3Cc3ccco3)N3CCC(C)CC3)cc2c1 (stereo unspecified)	?	?	>57	32µM*
COC(=O)c1ccc(C(NC(=O)OCc2ccccc2)/C(I)=C/[C@@H](C)C(=O)NCc2ccc(C)o2)cc1 (stereo partly specified)	/	/	/	14%
COc1ccc(OCCSc2nnnn2C2CCCCC2)cc1	>77	?	>57	?
CCNc1nc(N)c(C(=O)c2ccc(Cl)s2)s1	?	-26%	2.2*	-9%
O=C(Nc1cccc(Cl)c1N1CCCC1)c1cc2ccccc2o1	>77	?	/	25µM*
SMILES	GBA activity	TSHR agonist	Bst PK mod	HEK293 cAMP cs
O=c1cc(-c2cccc(O)c2O)oc2ccccc12	/	27%	/	23%
CC1CC(N(C(=O)c2ccco2)c2ccccc2)c2ccccc2N1 (stereo unspecified)	>77	13µM*	>57	27%
N#CCSc1nc2c(c(C3CC=CCC3)c1C#N)CCC2 (stereo unspecified)	>77	?	>57	10µM*
COc1ccc(OC)c(S(=O)(=O)N2CCCCCC2)c1	>77	0%	>57	23%
COC(=O)c1ccc(-n2nnnc2SCc2ccccc2OC)cc1	>77	?	>57	16µM*
CCNc1nc(NCc2ccccc2)nc(Oc2ccc(=O)[nH]n2)n1	>77	102%	>57	-3%
CC(=O)Nc1cccc(NC(=O)CSc2ncc(-c3ccc(Cl)cc3)n2Cc2ccco2)c1	/	?	>57	25µM*
Cc1nc2cnc(N3CCNCC3)nc2n(-c2ccccc2)c1=O	/	-1%	/	11%
